For test [1], the target named is Retinoic acid receptor RXR-alpha (Homo sapiens) (UniProt P19793). As to the kind of experiment: ATG_RXRa_TRANS: Attagene TRANS-FACTORIAL HepG2 Assay for human Retinoid X Receptor alpha (RXRa) (AID 2283012; active = hit-call score of the fitted dose curve at least 0.9, where 1 is the maximum). The method in brief: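 Transient transfection of human HepG2 with multiple GAL4-UAS reporter constructs; 24 h compound exposure; total RNA isolated, reverse-transcribed, PCR-amplified, 6-FAM labelled, HpaI-cut, resolved by capillary electrophoresis. Positive-direction fit versus DMSO.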

Test [2] addresses human Retinoid X Receptor beta (RXRb), RXRB (gene 6257) (UniProt P28702). As to the kind of experiment: ATG_RXRb_TRANS: Attagene TRANS-FACTORIAL HepG2 Assay for human Retinoid X Receptor beta (RXRb) (AID 2283013; active = hit-call score of the fitted dose curve at least 0.9, where 1 is the maximum). The method in brief:
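Transfect HepG2 with GAL4-UAS multi-reporter constructs (chimeric NR-Gal4, TRANS format); dose compound 24 h; isolate RNA, RT-PCR, FAM primer extension, HpaI digest; quantify by capillary electrophoresis; positive direction vs DMSO.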

Test [3] deals with human Thyroid Receptor alpha (THRa1), THRA (gene 7067) (UniProt P10827). In words: ATG_THRa1_TRANS: Attagene TRANS-FACTORIAL HepG2 Assay for human Thyroid Receptor alpha (THRa1) (AID 2283014; active = hit-call score of the fitted dose curve at least 0.9, where 1 is the maximum). The method in brief: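 First, HepG2 cells receive multiple GAL4-UAS reporter units and the chimeric receptor. They are then dosed for 24 h, after which RNA is reverse-transcribed, amplified, labelled, HpaI-cut and sized by capillary electrophoresis; gain relative to DMSO is scored.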

Read-out in test [4]: E-selectin (Homo sapiens) (UniProt P16581)
As to the kind of experiment: BSK_3C_Eselectin: BioMAP Diversity Plus: 3C Assay for Eselectin Biomarker Activity (AID 2283015).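 As to outcome: cell surface E-selectin protein quantified by ELISA 24 h after dosing.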 Particulars: primary human endothelial cells (HUVEC); actives raise or lower the signal. An outline of the steps: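 Human vascular endothelium from umbilical vein is exposed to test chemicals for 24 h. E-selectin levels are read by ELISA and compared with DMSO controls.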

Read-out in test [5]: Interleukin-1 alpha (IL1a), IL1A (gene 3552)
As to the kind of experiment: BSK_BE3C_IL1a: BioMAP Diversity Plus: BE3C Assay for Interleukin-1 alpha (IL1a) Biomarker Activity (AID 2283016). Particulars: primary human bronchial epithelial cells; actives raise or lower the signal. The method in brief:
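BE3C primary human bronchial epithelium; cpd 24 h; IL-1a by ELISA; bidirectional fit vs DMSO; parallel SRB (0.1% SRB, 10% TCA fix, 560 nm) for cytotoxicity.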

Read-out in test [6]: Monocyte Chemoattractant Protein-1 (MCP1), CCL2 (gene 6347)
As to the kind of experiment: BSK_3C_MCP1: BioMAP Diversity Plus: 3C Assay for Monocyte Chemoattractant Protein-1 (MCP1) Biomarker Activity (AID 2283017). Particulars: primary human endothelial cells (HUVEC); actives raise or lower the signal. The method in brief: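 Endothelial cells from human umbilical vein are dosed with chemical, cultured 24 h, then assayed for MCP-1 by ELISA; both increases and decreases are modelled against DMSO controls.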

Read-out in test [7]: Monocyte Chemoattractant Protein-1 (MCP1), CCL2 (gene 6347)
As to the kind of experiment: BSK_4H_MCP1: BioMAP Diversity Plus: 4H Assay for Monocyte Chemoattractant Protein-1 (MCP1) Biomarker Activity (AID 2283018). Particulars: primary human endothelial cells (HUVEC); actives raise or lower the signal. The method in brief: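 ELISA read-out of MCP-1 from human vascular endothelial primary cells taken at 24 hours after compound exposure. Activity was fitted in both directions relative to DMSO, which served as negative control.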

Read-out in test [8]: Human Leukocyte Antigen - DR isotype (HLADR), HLA-DRA (gene 3122)
In words: BSK_3C_HLADR: BioMAP Diversity Plus: 3C Assay for Human Leukocyte Antigen - DR isotype (HLADR) Biomarker Activity (AID 2283019).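 As to outcome: ELISA of cell-surface HLA-DR on HUVEC 24 h after dosing.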 Particulars: primary human endothelial cells (HUVEC); actives raise or lower the signal. An outline of the steps:
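Endothelial cells from human umbilical vein are treated with test chemical; after 24 h, HLA-DR levels are measured by ELISA. Data are fitted in both directions using DMSO as the baseline.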

Read-out in test [9]: Interleukin-8 (IL8), CXCL8 (gene 3576)
As to the kind of experiment: BSK_3C_IL8: BioMAP Diversity Plus: 3C Assay for Interleukin-8 (IL8) Biomarker Activity (AID 2283020). Particulars: primary human endothelial cells (HUVEC); actives raise or lower the signal. The method in brief:
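ELISA read-out of IL-8 from human umbilical vein endothelium, measured 24 h after chemical dosing. Activity is expressed relative to DMSO negative control, with both increases and decreases fitted.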

Read-out in test [10]: Monokine induced gamma interferon (MIG), CXCL9 (gene 4283)
As to the kind of experiment: BSK_3C_MIG: BioMAP Diversity Plus: 3C Assay for Monokine induced gamma interferon (MIG) Biomarker Activity (AID 2283021). Particulars: primary human endothelial cells (HUVEC); actives raise or lower the signal. The method in brief: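 Read-out is ELISA detection of MIG on human umbilical vein endothelial cells, taken 24 h after dosing. Gain or loss of signal was scored relative to DMSO controls using bidirectional curve fitting.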

Results filed as inconclusive are left out. Where a structure was tested more than once in an assay, its records may differ in their call. The source made the active and inactive calls. The calls were made as follows, unless noted: active = hit-call score of the fitted dose curve at least 0.9, where 1 is the maximum; inactive = score below 0.9.

Sequence of Retinoic acid receptor RXR-alpha (Homo sapiens) (P19793 whole entry, looked up, the tested form may be a part): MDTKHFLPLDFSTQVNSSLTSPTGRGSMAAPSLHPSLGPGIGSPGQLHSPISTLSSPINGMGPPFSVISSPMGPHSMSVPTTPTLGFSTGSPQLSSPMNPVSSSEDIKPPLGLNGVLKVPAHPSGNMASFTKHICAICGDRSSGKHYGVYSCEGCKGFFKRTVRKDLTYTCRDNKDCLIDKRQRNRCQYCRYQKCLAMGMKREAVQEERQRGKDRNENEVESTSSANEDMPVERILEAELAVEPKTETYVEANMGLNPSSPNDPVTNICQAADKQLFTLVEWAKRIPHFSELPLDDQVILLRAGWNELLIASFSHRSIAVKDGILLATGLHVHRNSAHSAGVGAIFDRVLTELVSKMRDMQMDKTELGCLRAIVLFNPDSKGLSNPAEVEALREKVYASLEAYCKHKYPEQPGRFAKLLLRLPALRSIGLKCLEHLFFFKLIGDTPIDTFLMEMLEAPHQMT
Sequence of human Retinoid X Receptor beta (RXRb), RXRB (gene 6257) (P28702 whole entry, looked up, the tested form may be a part): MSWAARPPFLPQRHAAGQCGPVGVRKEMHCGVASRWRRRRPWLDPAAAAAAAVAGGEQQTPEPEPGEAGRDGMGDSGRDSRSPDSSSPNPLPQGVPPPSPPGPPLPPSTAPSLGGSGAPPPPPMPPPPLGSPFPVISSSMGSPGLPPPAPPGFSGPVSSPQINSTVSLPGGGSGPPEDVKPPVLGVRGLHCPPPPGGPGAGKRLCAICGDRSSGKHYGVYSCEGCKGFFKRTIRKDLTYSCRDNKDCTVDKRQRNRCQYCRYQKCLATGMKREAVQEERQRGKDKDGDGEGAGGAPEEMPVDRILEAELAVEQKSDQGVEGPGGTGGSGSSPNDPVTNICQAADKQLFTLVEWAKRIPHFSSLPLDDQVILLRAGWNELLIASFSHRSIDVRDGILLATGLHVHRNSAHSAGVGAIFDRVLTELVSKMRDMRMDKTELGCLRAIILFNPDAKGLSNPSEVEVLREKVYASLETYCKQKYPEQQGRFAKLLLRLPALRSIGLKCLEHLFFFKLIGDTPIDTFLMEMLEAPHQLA
Sequence of E-selectin (Homo sapiens) (P16581 whole entry, looked up): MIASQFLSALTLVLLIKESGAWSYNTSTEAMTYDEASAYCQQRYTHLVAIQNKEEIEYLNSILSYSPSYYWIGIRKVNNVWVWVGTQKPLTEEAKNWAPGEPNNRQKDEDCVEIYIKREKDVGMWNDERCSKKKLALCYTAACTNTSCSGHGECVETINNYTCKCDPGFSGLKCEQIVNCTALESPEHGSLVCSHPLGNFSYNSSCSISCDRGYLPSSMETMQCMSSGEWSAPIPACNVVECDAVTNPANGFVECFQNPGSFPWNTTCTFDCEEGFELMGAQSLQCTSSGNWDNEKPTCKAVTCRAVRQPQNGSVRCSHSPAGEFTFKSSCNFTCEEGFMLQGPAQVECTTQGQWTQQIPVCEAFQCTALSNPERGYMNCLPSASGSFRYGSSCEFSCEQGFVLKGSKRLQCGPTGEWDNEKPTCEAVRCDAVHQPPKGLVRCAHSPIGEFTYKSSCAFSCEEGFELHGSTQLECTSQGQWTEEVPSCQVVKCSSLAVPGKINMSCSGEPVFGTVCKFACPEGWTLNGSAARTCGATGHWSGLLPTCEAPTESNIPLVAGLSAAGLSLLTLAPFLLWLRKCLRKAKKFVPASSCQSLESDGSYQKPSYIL
Sequence of human Thyroid Receptor alpha (THRa1), THRA (gene 7067) (P10827 whole entry, looked up, the tested form may be a part): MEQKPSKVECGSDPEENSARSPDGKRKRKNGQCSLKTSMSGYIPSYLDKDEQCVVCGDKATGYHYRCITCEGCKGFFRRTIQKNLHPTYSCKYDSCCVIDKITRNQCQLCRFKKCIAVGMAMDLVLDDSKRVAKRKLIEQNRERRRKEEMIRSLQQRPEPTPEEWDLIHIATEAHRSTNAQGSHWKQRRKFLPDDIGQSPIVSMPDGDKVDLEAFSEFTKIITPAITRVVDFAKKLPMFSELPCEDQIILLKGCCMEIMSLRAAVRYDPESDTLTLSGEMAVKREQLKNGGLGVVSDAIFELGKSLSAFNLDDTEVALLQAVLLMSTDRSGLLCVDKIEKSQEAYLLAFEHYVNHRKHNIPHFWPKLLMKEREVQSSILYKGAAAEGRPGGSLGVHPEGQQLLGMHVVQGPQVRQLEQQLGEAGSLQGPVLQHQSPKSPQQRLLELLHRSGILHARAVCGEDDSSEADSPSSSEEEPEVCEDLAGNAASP

In the case of `Nc1ccc2cc(S(=O)(=O)O)cc(O)c2c1N=Nc1ccccc1C(F)(F)F`, the AC50 (commonly the concentration at which the activity in the assay is half-maximal) was 78 µM (active) in [1] and 14.8 µM (active) in test [2]. Moreover, in [3], the result was inactive.

Turning to `Nc1ccc(NCCO)c([N+](=O)[O-])c1`, the result in test [1] and in test [3] was inactive. In test [2], the AC50 is 18.1 µM (active).

Take `O=CN1CCOCC1`: the call in test [1], in [2], in test [4], in test [5], in test [6] and in test [7] was inactive. For the same molecule, the result in test [8], in [9] and in test [10] was inactive.

For `Nc1ccc(N)c2c1C(=O)c1ccccc1C2=O`, the result in test [1], in test [2] and in test [3] was inactive.

Take `CCCCCCCCCCCCCC(=O)OCC(O)CO` (centres undefined): the result in test [1], in test [2] and in [3] was inactive.

On to `CCCCC1CCC(O)CC1` (centres undefined), for which the call in [1], in [2] and in test [3] was inactive.

Take `Cc1cc(C)nc(NS(=O)(=O)c2ccc(N)cc2)n1`: the result in [1], in [2] and in [3] was inactive.

`CC(C)C[C@H](NC(=O)OCC1c2ccccc2-c2ccccc21)C(=O)O`: the outcome in test [1], in test [2] and in test [3] was inactive.

Regarding `COc1ccc(OC)c(N=Nc2c(O)ccc3ccccc23)c1`, the molecule was classed as inactive in test [1], in [2], in test [3], in test [4], in [7] and in test [9]. Besides, the outcome in [10] was inactive. Moreover, the AC50 is 2.11 µM (active) in test [5], 20 µM (active) in test [6] and 10.9 µM (active) in test [8].

As to `C=C(C)[C@H]1CC=C(C)C(=O)C1`, the result in test [1], in test [2], in [3], in test [4], in test [5] and in test [6] was inactive. Besides, the result in test [7], in [8], in test [9] and in test [10] was inactive.

Consider `C=C1C[C@]23C[C@@]1(O)CC[C@H]2[C@@]12C=C[C@H](O)[C@@](C)(C(=O)O1)[C@H]2[C@@H]3C(=O)O`, for which the call in test [1], in test [2] and in test [3] was inactive.

For the molecule `BrCc1cccc(Oc2ccccc2)c1`, the outcome in test [1] and in [3] was inactive. The AC50 in [2] is 66.9 µM (active).

Take `CC(C=O)Cc1ccc(C(C)(C)C)cc1` (centres undefined): the call in test [1], in test [2], in test [5], in test [9] and in [10] was inactive. For the same molecule, the AC50 in [4] is 30.8 µM (active); in test [6], 30.6 µM (active); in [7], 20 µM (active); in [8] it was 30.3 µM (active).

For `CN(c1nccc(=O)[nH]1)C1CCN(c2nc3ccccc3n2Cc2ccc(F)cc2)CC1`, the result in [1], in [2], in test [3], in test [4], in [5] and in test [6] was inactive. In addition, the result in [7], in test [8], in [9] and in test [10] was inactive.

Take `CC1=NN(c2ccc(S(=O)(=O)O)cc2)C(=O)C1`: the molecule was classed as inactive in test [1], in [2] and in test [3].

Turning to `O=C(O)c1cc(C(=O)O)cc([N+](=O)[O-])c1`, the outcome in test [1], in test [2] and in test [3] was inactive.

Take `O=C1OC2(c3ccccc31)c1ccc(O)c(Br)c1Oc1c2ccc(O)c1Br`: the molecule was called inactive in test [1], in test [2], in [3] and in test [10]. Also, the AC50 in [4] is 24.7 µM (active); in test [5] it was 9.21 µM (active); in test [6] it was 20 µM (active); in test [7] it was 25.4 µM (active); in test [8] it was 20 µM (active); in [9], 24.4 µM (active).

Regarding `CC(C)=CCCC(C)CCOC=O` (centres undefined), the result in test [1], in test [2] and in [3] was inactive.

As for `c1ccc(CCc2ccccc2)cc1`, the molecule was classed as inactive in test [1], in [2] and in test [3]. The AC50 in test [4] is 28.7 µM (active); in test [5], 27 µM (active); in test [6], 28.5 µM (active); in test [7] it was 32.1 µM (active); in test [8] it was 15.3 µM (active); in test [9], 25.8 µM (active).

In the case of `C=C(C)[C@@H]1CC=C(C)C(=O)C1`, the call in [1], in test [2] and in test [3] was inactive.

Consider `O=C(Nc1ccc2c(O)c(N=Nc3ccc(N=Nc4ccc(S(=O)(=O)O)cc4)cc3)c(S(=O)(=O)O)cc2c1)c1ccccc1`, for which the molecule was called inactive in test [1], in test [2], in test [3], in [4], in [5] and in test [6]. Also, the result in test [7], in test [8], in [9] and in [10] was inactive. The AC50 in test [9] is 20 µM (active).

For the molecule `Nc1c(S(=O)(=O)O)cc(Br)c2c1C(=O)c1ccccc1C2=O`, the call in [1], in test [2] and in test [3] was inactive.

Consider `O=C(Nc1ccc2c(c1)Cc1ccccc1-2)C(F)(F)F`, for which the molecule was called inactive in test [1], in test [2] and in [3].

`CC1(C)C2=CCCC(C)(C)[C@]23CC[C@H]1C3`: the molecule was called inactive in [1], in test [2], in test [5], in test [7] and in test [10]. The AC50 in [4] is 32.8 µM (active); in test [6], 30.4 µM (active); in [8], 29.1 µM (active); in [9] it was 20 µM (active).

On to `O=C1c2ccccc2C(=O)c2c(O)ccc(O)c21`, for which the molecule was classed as inactive in test [1], in [2], in test [3], in test [4], in [5] and in test [6]. The result in test [7] and in test [10] was inactive. Moreover, the values for the AC50 in test [8] and in test [9] were 8.08 µM (active) and 2.12 µM (active), respectively.

`CN(C)CCOc1ccc(/C(=C(/CCCl)c2ccccc2)c2ccccc2)cc1`: the molecule was classed as inactive in test [1], in test [2] and in test [3].

As for `CCOC(=O)C(C#N)=C(c1ccccc1)c1ccccc1`, the molecule was called inactive in test [1], in test [3], in test [4], in test [5], in [6] and in test [7]. Further, the outcome in test [8], in test [9] and in test [10] was inactive. Besides, the AC50 in [2] is 26.6 µM (active); in test [7] it was 1 µM (active).

With `CC(C)(C)C1=CC(=O)C(C(C)(C)C)=CC1=O`, the result in test [1] and in [3] was inactive. Further, in [2], the AC50 was 13.7 µM (active).
